Laboratory results from PubChem BioAssay AID493027 (The Scripps Research Institute Molecular Screening Center, 2011).
Hit rate of the full screen: of about 2,000 compounds, about 45 (2%) were called active. The sample holds actives, similar compounds and a random draw of the others, so the mix is not that of the screen. Values without a mark were called inactive.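 The calls were made as follows: active = inhibition above the screen-wide mean inhibition plus 3 SD (cut at about 44% in these data); inactive = the rest.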

Each compound was assayed against Perilipin-1 (Homo sapiens) + 1-acylglycerol-3-phosphate O-acyltransferase ABHD5 (Homo sapiens) (UniProt O60240+Q8WTS1) (assay: blockers of ABHD5 binding to perilipin-1 – cell lysate, split luciferase complementation, luminescence, NIH validation set, pilot screen (AID 493027;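 also: 0% = DMSO wells with the 100% control not disclosed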)). Conditions: split G. princeps luciferase complementation, 4 h; at 7.9 µM, hits give high values.
Sequence of Perilipin-1 (Homo sapiens) + 1-acylglycerol-3-phosphate O-acyltransferase ABHD5 (Homo sapiens) (O60240 whole entry, looked up): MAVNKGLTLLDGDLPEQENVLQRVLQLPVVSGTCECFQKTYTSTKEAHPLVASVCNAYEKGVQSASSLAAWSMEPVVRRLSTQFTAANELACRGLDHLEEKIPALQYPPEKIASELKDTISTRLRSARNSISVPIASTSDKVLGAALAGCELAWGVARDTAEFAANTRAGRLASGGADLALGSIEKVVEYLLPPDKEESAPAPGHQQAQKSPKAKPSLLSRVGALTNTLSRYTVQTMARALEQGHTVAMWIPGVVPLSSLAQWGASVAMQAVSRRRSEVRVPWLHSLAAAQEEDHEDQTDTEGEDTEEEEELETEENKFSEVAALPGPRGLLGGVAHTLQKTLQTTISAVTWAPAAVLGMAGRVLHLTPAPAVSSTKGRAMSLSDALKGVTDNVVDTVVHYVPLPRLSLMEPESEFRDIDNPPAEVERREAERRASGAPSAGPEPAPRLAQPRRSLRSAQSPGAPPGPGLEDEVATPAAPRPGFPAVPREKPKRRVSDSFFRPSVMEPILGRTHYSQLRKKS
Sequence of Perilipin-1 (Homo sapiens) + 1-acylglycerol-3-phosphate O-acyltransferase ABHD5 (Homo sapiens) (Q8WTS1 whole entry, looked up): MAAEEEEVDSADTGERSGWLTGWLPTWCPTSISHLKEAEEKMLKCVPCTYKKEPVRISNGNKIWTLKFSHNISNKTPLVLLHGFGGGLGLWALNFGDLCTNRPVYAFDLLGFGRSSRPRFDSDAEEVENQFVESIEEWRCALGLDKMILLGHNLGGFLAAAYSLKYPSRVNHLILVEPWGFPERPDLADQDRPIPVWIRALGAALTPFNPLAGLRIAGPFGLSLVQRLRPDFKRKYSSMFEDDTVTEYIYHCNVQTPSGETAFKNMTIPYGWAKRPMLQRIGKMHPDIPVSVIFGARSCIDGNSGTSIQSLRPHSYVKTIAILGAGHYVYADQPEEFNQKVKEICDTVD

Row | SMILES | inhibition
1 | CCOc1ccc2ccccc2c1CNc1nnnn1C | -8.53%
2 | CC(CCCC(C)(C)O)NC(=O)c1ccc(OC2CCN(C(=O)C3CC3)CC2)cc1 (configuration not stated) | -7.27%
3 | COc1ccc2c(c1O)Cc1ccccc1C2=O | 12%
4 | CC(C)(C)OC(=O)N1CC(O)CC1C(=O)OCC(=O)c1ccc(Cl)cc1 (configuration not stated) | -9.04%
5 | CC(=O)c1cccc(NC(=O)N[C@@H](CC(C)C)C(=O)O)c1 | -3.15%
6 | CS(=O)(=O)Nc1cccc(C(=O)CC2(O)C(=O)Nc3ccc(Br)cc32)c1 (configuration not stated) | -3.35%
7 | CC1(C)c2ccccc2N2CC(=O)NC21/C=C/c1ccco1 (configuration not stated) | 47.4% (active)
8 | COc1ccc(/C=C2\CC/C(=C\c3ccc(OC)c(OC)c3)C2=O)cc1OC | 59.1% (active)
9 | O=C(OCCN1CCCC1)C1(c2ccccc2)CCCC1 | -8.49%
10 | COc1ccccc1C(CC(=O)Nc1ccccc1C)c1ccc(OC(C)C)cc1 (configuration not stated) | 0.34%
11 | COc1ccc(C2C(=O)c3ccccc3C2=O)cc1 | -2.92%
12 | COc1ccc(/C=C/C(=O)Nc2ccccc2C(=O)O)cc1OC | -6.48%
13 | COc1cc(/C=C(\C#N)C(=O)N2CCc3ccccc32)ccc1O | 42.5%
14 | Cc1cc(O)c2/c(=N\N)c(-c3csc(C)n3)coc2c1 | 5.2%
15 | CC(C)=CCCC(C)CN1CCC(N2CCC(C(=O)N3CCCC3)CC2)CC1 (configuration not stated) | -9.96%
16 | COc1cccc(/C=C/C(=O)c2c(O)cc(C)oc2=O)c1O | 47.8% (active)
17 | CC(=O)c1c(C)c(C)c2n1CCn1c(C)ccc1-2 | 5.75%
18 | COc1ccc(C(=O)Nc2nc3ccccc3c(=O)[nH]2)cc1 | -4.92%
19 | COC(=O)c1cc(=O)c2ccc(OC)cc2o1 | -10.3%

Row | SMILES | inhibition
20 | O=C(/C=C/c1ccco1)N1CCN(c2ccccc2)CC1 | 4.55%
21 | Cc1ccc(S(=O)(=O)N[C@@H](C)C(=O)N2CCC(C(=O)N3CCC[C@H]3C(=O)O)CC2)cc1 | -8.3%
22 | Cc1cc(-c2nn(-c3ccccc3F)cc2CN2CCC(O)CC2)c(C)s1 | -2.82%
23 | O=C(/C=C/c1ccc2c(c1)OCO2)NCc1ccc(F)cc1 | -2.57%
24 | CCN1C(=O)C(CC(=O)Nc2ccc(F)cc2)N(Cc2ccco2)C1=S (configuration not stated) | 10.9%
25 | O=C1c2ccccc2C2(c3ccccc3)NCCN12 (configuration not stated) | 0.96%
26 | CC(=O)NCCCCCCNC(C)=O | 3.05%
27 | COC(=O)c1cc(-c2ccc(C)o2)nc2ccccc12 | 78% (active)
28 | CC(=O)N(C(C)=O)c1nc2nc(C)cc(C)n2n1 | -0.49%
29 | CN(C)CCCN1c2ccccc2Sc2ccccc21 | -3.33%
30 | N#C/C(=C\c1ccc(O)c(O)c1)C(=O)NCCCc1ccccc1 | 37.9%
31 | CCc1oc2ccccc2c1C(=O)c1cc(Br)c(O)c(Br)c1 | 57.3% (active)
32 | CC(C)C12CN3CC(C(C)C)(CN(C1)C3c1ccccc1)C2O (configuration not stated) | -10.6%
33 | CCCCc1oc2ccccc2c1C(=O)c1cc(I)c(OCCN(CC)CC)c(I)c1 | -6.98%
34 | Cc1ccc2[nH]c3c(c2c1)CN(C)CC3 | -2.27%
35 | c1ccc2c3c(c(CN4CCCCC4)cc2c1)COC3 | -4.68%
36 | C[C@]12CCC3C(CC=C4C[C@@H](O)CC[C@@]43C)C1CCC2[C@]1(C)CCC(=O)O1 (some centres not stated) | 0.59%
37 | CCc1ccc(/C=C2\Oc3cc(OC(=O)N4CCOCC4)ccc3C2=O)cc1 | 17.4%
